# Experimental data reported in article PMC7862700, “An all-to-all approach to the identification of sequence-specific readers for epigenetic DNA modifications on cytosine”.
# What was measured:
# Test in all cases: DAPPL (digital affinity profiling via proximity ligation, sequencing); 10 mM Tris-HCl pH 7.5, 50 mM NaCl, 1 mM DTT, 4% glycerol, room temperature, 30 min; GST-TFs on glutathione beads, 16-mer random dsDNA library, 0.1% formaldehyde crosslink after washing; high values mean tight binding
# FEV = target: T1, FEV (Homo sapiens, UniProt Q99581 1-238); details: protein: recombinant; tags: N-terminal GST; dsDNA, one strand shown
# T1 sequence: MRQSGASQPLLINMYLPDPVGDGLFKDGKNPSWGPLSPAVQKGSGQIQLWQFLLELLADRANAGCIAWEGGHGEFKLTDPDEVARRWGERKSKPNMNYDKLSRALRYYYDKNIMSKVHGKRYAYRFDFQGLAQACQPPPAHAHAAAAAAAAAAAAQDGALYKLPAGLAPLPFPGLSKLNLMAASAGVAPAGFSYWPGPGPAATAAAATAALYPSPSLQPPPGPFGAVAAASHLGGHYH
# In short: (§1)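 After expression in yeast as GST fusions, human transcription factors were bound to glutathione beads, DNA-barcoded and mixed with a tag-only sample. The pools were incubated with 200 nmole of a 16-mer random double-stranded DNA library in Tris/NaCl/DTT/glycerol buffer (30 min, room temperature), washed and crosslinked with 0.1% formaldehyde. Proximity ligation with BsaI/T4 ligase ran for 1 h at 37 °C, before PCR amplification and sequencing on an Illumina NextSeq500. Binding signal is a hexamer's read frequency for a factor divided by its frequency for the tag-only sample.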
# ETV5 = ETV5 (Homo sapiens, UniProt P41161 1-510); details: protein: recombinant; tags: N-terminal GST; dsDNA, one strand shown
# In short: as §1
# HSF1 = HSF1 (Homo sapiens, UniProt Q00613 1-529); details: protein: recombinant; tags: N-terminal GST; chain copies: 3; dsDNA, one strand shown
# In short: as §1
# SPIC = target: T2, SPIC (Homo sapiens, UniProt Q8N5J4 1-248); details: protein: recombinant; tags: N-terminal GST; dsDNA, one strand shown
# T2 sequence: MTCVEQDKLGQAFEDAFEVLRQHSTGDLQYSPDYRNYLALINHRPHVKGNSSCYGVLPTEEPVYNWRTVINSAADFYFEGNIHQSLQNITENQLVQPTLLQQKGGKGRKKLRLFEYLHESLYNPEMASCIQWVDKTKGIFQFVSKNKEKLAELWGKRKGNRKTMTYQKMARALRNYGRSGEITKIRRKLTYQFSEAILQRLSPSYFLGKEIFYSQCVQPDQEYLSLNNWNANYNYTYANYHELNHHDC
# In short: as §1
# ELF4 = ELF4 (Homo sapiens, UniProt Q99607 1-663); details: protein: recombinant; tags: N-terminal GST; dsDNA, one strand shown
# In short: as §1
# ELK4 = target: T3, ELK4 (Homo sapiens, UniProt P28324-2 1-405); details: protein: recombinant; tags: N-terminal GST; dsDNA, one strand shown
# T3 sequence: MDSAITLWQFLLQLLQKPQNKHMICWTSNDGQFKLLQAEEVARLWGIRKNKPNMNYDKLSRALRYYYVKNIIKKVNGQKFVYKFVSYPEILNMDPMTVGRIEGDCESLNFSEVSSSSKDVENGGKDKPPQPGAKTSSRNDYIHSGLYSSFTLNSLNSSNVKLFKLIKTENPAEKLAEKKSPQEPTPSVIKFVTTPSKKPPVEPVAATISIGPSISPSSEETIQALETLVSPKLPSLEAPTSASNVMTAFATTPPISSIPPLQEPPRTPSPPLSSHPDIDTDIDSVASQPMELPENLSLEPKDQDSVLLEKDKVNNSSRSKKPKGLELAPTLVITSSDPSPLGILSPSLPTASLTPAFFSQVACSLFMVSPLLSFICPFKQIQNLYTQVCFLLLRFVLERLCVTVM
# In short: as §1
# ETV2 = target: T4, ETV2 (Homo sapiens, UniProt O00321 1-342); details: protein: recombinant; tags: N-terminal GST; dsDNA, one strand shown
# T4 sequence: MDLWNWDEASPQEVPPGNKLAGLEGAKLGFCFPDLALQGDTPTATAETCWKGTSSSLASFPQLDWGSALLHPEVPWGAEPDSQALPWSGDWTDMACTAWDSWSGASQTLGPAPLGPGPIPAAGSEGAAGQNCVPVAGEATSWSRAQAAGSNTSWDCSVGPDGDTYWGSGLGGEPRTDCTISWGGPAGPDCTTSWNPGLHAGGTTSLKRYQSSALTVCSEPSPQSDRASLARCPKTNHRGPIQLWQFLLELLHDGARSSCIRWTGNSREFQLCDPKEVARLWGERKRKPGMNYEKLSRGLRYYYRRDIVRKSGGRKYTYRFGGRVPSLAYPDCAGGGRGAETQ
# In short: as §1
# ELF3 = target: T5, ELF3 (Homo sapiens, UniProt P78545 1-371); details: protein: recombinant; tags: N-terminal GST; dsDNA, one strand shown
# T5 sequence: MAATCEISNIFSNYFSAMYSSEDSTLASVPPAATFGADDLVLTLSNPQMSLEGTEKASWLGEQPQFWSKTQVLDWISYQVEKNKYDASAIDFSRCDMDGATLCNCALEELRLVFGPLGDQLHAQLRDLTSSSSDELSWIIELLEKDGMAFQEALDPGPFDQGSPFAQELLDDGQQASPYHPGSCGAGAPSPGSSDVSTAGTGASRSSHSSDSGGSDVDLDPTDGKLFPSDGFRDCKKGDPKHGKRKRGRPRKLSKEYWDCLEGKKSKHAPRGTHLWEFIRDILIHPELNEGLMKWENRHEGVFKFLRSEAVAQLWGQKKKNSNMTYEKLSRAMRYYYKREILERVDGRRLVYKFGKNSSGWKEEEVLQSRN
# In short: as §1
# CRX = CRX (Homo sapiens, UniProt O43186 1-299); details: protein: recombinant; tags: N-terminal GST; dsDNA, one strand shown
# In short: as §1
# ETV1 = ETV1 (Homo sapiens, UniProt P50549 1-477); details: protein: recombinant; tags: N-terminal GST; dsDNA, one strand shown
# In short: as §1
# ERF = target: T6, ERF (Homo sapiens, UniProt P50548 1-548); details: protein: recombinant; tags: N-terminal GST; dsDNA, one strand shown
# T6 sequence: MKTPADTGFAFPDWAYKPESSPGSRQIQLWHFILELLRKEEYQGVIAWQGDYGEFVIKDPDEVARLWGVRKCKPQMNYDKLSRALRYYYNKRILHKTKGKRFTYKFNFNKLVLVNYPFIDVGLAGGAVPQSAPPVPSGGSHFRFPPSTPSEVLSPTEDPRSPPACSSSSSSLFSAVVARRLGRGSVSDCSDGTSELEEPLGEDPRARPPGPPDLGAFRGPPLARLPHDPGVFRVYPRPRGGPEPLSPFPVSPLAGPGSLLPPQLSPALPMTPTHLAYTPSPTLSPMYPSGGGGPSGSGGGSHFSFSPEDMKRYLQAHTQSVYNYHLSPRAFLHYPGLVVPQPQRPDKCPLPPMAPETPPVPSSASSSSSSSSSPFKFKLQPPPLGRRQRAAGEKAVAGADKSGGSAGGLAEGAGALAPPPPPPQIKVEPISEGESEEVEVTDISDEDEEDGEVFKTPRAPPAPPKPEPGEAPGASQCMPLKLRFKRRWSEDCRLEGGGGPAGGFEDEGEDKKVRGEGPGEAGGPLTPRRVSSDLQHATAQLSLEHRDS
# In short: as §1
# ETV3L = target: T7, ETV3L (Homo sapiens, UniProt Q6ZN32 1-361); details: protein: recombinant; tags: N-terminal GST; dsDNA, one strand shown
# T7 sequence: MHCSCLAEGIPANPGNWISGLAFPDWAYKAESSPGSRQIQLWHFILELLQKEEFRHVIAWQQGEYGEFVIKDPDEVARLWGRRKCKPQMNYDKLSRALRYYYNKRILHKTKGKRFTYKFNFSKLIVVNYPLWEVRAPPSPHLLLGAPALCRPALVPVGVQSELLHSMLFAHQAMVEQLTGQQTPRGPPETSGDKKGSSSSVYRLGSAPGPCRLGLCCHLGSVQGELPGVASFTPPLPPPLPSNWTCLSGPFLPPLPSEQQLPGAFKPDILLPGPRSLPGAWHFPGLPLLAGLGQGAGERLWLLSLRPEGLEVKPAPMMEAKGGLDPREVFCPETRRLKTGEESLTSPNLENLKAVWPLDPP
# In short: as §1
# ETS2 = target: T8, ETS2 (Homo sapiens, UniProt P15036 1-469); details: protein: recombinant; tags: N-terminal GST; dsDNA, one strand shown
# T8 sequence: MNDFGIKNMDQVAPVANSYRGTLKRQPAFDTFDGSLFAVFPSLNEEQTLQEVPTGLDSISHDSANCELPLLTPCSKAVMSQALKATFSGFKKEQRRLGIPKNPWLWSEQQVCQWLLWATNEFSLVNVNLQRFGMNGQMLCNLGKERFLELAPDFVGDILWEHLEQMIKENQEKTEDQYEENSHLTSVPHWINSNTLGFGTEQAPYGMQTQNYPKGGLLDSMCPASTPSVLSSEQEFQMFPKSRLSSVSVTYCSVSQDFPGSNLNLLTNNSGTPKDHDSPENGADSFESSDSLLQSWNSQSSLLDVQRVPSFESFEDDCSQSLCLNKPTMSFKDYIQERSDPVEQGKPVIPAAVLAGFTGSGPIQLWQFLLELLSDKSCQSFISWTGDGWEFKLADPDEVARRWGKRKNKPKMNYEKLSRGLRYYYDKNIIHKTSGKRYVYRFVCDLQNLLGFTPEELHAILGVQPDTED
# In short: as §1
# SPDEF = target: T9, SPDEF (Homo sapiens, UniProt O95238 1-335); details: protein: recombinant; tags: N-terminal GST; dsDNA, one strand shown
# T9 sequence: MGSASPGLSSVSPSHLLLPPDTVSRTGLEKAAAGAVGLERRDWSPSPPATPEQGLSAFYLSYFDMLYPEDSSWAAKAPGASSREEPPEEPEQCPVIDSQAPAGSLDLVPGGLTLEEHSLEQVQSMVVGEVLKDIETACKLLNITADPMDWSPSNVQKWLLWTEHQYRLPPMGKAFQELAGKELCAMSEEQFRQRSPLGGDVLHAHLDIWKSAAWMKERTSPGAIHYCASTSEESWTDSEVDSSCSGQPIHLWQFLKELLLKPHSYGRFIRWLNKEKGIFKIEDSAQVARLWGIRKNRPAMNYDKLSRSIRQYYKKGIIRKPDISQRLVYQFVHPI
# In short: as §1
# ETV7 = target: T10, ETV7 (Homo sapiens, UniProt Q9Y603 1-341); details: protein: recombinant; tags: N-terminal GST; dsDNA, one strand shown
# T10 sequence: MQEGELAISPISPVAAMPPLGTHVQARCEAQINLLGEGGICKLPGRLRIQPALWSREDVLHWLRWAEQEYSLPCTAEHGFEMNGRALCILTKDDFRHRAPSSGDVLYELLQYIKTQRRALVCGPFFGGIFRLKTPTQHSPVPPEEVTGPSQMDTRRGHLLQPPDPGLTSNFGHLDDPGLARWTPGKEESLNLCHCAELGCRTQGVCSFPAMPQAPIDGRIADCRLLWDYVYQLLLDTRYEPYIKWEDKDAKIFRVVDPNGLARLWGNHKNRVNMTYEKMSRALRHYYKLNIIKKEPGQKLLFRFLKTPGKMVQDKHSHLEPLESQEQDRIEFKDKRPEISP
# In short: as §1
# ELF5 = target: T11, ELF5 (Homo sapiens, UniProt Q9UKW6-2 1-255); details: protein: recombinant; tags: N-terminal GST; dsDNA, one strand shown
# T11 sequence: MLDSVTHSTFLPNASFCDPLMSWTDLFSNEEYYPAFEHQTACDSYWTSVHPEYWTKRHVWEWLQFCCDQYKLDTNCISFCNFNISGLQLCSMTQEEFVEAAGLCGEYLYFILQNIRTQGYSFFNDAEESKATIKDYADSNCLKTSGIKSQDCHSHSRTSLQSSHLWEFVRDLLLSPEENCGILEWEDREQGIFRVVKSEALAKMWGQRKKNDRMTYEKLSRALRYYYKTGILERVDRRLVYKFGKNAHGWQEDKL
# In short: as §1
# ETV3 = target: T12, ETV3 (Homo sapiens, UniProt P41162-2 1-143); details: protein: recombinant; tags: N-terminal GST; dsDNA, one strand shown
# T12 sequence: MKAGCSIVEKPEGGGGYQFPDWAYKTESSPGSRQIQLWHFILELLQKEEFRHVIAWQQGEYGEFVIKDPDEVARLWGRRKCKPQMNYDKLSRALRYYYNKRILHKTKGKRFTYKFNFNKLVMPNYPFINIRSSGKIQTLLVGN
# In short: as §1
# ETV6 = ETV6 (Homo sapiens, UniProt P41212 1-452); details: protein: recombinant; tags: N-terminal GST; dsDNA, one strand shown
# In short: as §1
# Sequence of CRX (O43186 whole entry): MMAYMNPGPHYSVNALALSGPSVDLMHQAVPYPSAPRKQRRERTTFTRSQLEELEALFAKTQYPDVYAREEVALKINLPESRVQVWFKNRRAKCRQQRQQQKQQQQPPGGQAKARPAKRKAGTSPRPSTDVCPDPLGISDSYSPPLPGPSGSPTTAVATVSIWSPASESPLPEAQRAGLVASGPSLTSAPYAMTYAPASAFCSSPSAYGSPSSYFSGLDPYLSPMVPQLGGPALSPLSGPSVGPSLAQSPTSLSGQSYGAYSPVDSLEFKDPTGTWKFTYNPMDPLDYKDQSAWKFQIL
# Sequence of ETV1 (P50549 whole entry): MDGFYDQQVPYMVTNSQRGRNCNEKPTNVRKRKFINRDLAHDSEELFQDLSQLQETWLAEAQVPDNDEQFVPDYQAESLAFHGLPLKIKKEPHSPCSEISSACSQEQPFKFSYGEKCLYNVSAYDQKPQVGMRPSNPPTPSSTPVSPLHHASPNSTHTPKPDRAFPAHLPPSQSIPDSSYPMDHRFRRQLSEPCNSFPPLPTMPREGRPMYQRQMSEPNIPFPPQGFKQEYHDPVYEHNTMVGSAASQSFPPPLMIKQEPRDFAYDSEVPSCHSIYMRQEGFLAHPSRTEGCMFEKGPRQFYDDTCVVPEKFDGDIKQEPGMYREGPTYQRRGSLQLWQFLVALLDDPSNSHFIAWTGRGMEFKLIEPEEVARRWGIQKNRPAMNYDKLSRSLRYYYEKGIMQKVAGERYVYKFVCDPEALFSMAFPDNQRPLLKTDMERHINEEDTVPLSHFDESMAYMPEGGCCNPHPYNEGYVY
# Sequence of ETV6 (P41212 whole entry): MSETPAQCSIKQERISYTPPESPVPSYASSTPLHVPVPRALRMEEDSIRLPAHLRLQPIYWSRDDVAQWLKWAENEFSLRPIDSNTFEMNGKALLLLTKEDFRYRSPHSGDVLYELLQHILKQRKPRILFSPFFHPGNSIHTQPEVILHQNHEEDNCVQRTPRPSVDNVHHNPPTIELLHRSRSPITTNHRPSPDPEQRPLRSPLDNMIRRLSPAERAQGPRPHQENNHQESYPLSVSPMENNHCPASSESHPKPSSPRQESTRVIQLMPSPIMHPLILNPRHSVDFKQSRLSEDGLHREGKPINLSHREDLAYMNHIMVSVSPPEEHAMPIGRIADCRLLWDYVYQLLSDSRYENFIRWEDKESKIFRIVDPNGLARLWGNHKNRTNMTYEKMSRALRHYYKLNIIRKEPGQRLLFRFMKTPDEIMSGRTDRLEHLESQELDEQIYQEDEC
# Sequence of ETV5 (P41161 whole entry): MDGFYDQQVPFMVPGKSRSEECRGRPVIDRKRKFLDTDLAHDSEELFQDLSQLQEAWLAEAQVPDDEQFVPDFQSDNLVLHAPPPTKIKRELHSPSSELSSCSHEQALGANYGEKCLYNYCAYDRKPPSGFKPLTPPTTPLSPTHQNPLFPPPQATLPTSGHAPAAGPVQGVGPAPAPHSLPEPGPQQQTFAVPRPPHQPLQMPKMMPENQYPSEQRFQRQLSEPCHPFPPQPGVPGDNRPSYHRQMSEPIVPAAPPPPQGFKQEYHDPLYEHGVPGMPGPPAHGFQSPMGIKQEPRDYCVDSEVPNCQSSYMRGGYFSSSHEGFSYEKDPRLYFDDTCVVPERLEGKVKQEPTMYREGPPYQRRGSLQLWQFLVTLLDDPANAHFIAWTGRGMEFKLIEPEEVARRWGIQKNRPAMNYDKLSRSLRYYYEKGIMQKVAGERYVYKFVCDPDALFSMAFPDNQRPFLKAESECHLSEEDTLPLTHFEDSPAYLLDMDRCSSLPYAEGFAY
# Sequence of ELF4 (Q99607 whole entry): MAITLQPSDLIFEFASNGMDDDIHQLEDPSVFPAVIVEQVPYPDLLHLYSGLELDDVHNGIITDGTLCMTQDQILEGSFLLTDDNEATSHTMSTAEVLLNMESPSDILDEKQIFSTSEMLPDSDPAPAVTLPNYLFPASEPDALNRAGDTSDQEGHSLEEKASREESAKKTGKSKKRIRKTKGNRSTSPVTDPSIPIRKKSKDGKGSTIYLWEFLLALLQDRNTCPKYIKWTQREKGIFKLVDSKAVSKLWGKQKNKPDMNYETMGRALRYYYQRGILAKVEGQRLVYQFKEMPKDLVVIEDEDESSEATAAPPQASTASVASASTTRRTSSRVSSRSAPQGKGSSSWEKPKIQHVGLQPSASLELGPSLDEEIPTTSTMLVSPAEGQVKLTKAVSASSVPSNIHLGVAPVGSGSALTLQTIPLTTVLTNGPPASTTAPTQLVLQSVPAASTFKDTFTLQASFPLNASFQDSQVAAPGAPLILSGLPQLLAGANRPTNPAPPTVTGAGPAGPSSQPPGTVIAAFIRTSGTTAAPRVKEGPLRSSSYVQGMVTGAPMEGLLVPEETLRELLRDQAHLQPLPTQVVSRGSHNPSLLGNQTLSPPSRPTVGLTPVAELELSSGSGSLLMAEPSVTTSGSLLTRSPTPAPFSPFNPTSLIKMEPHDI
# Sequence of HSF1 (Q00613 whole entry): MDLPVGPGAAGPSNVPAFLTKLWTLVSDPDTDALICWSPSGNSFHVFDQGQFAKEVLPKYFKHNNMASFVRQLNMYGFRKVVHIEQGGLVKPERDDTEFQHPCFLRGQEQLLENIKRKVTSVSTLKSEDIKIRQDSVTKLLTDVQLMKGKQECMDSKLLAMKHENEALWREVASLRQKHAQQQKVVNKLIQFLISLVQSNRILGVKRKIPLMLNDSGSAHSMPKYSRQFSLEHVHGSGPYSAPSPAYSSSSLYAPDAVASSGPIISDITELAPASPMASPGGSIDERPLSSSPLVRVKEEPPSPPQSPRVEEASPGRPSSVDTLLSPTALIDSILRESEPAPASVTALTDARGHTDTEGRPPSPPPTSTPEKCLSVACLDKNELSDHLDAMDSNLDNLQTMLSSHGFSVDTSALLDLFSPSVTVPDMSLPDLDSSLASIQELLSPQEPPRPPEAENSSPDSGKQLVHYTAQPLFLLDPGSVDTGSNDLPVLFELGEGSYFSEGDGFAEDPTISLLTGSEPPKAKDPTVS
sequence,measurement,setting,value
CCGAAC,binding signal,FEV,"1.25 fold enrichment (6-mer frequency, TF over GST control)"
same,binding signal,ETV5,"1.27 fold enrichment (6-mer frequency, TF over GST control)"
same,binding signal,HSF1,"1.54 fold enrichment (6-mer frequency, TF over GST control)"
same,binding signal,SPIC,"1.32 fold enrichment (6-mer frequency, TF over GST control)"
same,binding signal,ELF4,"1.26 fold enrichment (6-mer frequency, TF over GST control)"
same,binding signal,ELK4,"1.25 fold enrichment (6-mer frequency, TF over GST control)"
same,binding signal,ETV2,"1.36 fold enrichment (6-mer frequency, TF over GST control)"
same,binding signal,ELF3,"1.25 fold enrichment (6-mer frequency, TF over GST control)"
same,binding signal,CRX,"1.17 fold enrichment (6-mer frequency, TF over GST control)"
same,binding signal,ETV1,"1.19 fold enrichment (6-mer frequency, TF over GST control)"
same,binding signal,ERF,"1.23 fold enrichment (6-mer frequency, TF over GST control)"
same,binding signal,ETV3L,"1.27 fold enrichment (6-mer frequency, TF over GST control)"
same,binding signal,ETS2,"1.26 fold enrichment (6-mer frequency, TF over GST control)"
same,binding signal,SPDEF,"1.28 fold enrichment (6-mer frequency, TF over GST control)"
same,binding signal,ETV7,"1.14 fold enrichment (6-mer frequency, TF over GST control)"
same,binding signal,ELF5,"1.21 fold enrichment (6-mer frequency, TF over GST control)"
same,binding signal,ETV3,"1.18 fold enrichment (6-mer frequency, TF over GST control)"
same,binding signal,ETV6,"1.28 fold enrichment (6-mer frequency, TF over GST control)"
